Assay results from PubChem BioAssay (NCATS).
Several values for one entry are separate records, joined by “and”; a condition that tells them apart may be missing. Equal values may be shown once.

Target: Cytochrome P450 3A4 (Homo sapiens) (UniProt P08684)
Assay: qHTS Assay for Activators of Cytochrome P450 3A4 (AID 885); further: nearly all actives have a fitted effect of over 65% in size
Conditions: recombinant CYP3A4, Luciferin-PPXE luminescence, 60 min; series mostly up to 57.1 µM; activity change, positive = activation: at the top concentration; active means well fitted activation curve with a large enough effect; inconclusive means small, poorly fitted or top-dose-only effect; inactive means no such curve, though single readings can be large or run the other way
Outline: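 CYP3A4 activity: Luciferin-PPXE O-dealkylation, 25uM substrate, 200mM KPO4, RT throughout. Read-out is luciferase luminescence; higher values reflect activation.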

Chain of Cytochrome P450 3A4 (Homo sapiens) (P08684 whole entry, looked up): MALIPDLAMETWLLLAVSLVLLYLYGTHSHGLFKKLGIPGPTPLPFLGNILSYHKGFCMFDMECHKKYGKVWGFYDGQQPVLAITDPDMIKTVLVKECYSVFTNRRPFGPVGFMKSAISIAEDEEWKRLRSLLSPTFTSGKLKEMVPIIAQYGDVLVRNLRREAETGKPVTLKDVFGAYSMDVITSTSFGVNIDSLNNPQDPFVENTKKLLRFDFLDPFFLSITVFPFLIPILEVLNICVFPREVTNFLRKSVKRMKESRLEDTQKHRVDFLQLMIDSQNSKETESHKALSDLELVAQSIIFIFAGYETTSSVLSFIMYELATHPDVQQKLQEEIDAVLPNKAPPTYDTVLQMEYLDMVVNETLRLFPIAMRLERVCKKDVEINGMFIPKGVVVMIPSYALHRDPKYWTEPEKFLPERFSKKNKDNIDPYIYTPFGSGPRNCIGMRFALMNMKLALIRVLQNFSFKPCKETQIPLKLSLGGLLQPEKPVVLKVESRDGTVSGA

Activity change, positive = activation, inactive:
CO[C@@H]1COC(=O)C/C=C\[C@@H](C)COC(=O)[C@H](Cc2ccccc2)NC(=O)C/C=C\[C@H]1C -39.1% [at 11.4 µM]
COC(=O)[C@@H]1C[C@H]2CC[C@H](O)C[C@H]2N1Cc1ccc(C)s1 -34.9%
COC(=O)C/C=C\[C@@H](C)[C@@H](/C=N\O[C@@H](C)CN1CCCc2nc(C)c(C)cc21)OC -59.1% [at 11.4 µM]
CCc1cc2c(nc1CC)CCN(CC/C(C)=N/OCC[C@@H]1C=C[C@H](OC(C)=O)[C@H](COC(C)=O)O1)C2 -32.1% [at 11.4 µM]
COc1ccc(COC(=O)N/N=C2/C[C@@H](O)[C@@H](O)[C@@H]3[C@@H]4C(=O)N(C(C)(C)C)C(=O)[C@H]4CC[C@H]23)cc1 -30.7% [at 11.4 µM]
COc1ccc(-c2coc3c(OC)c(OC)cc(O)c3c2=O)cc1 -50.7%
Cc1ccc2oc(=O)c3c4cc(O)c(O)c(C)c4oc3c2c1 -37.5%
O=C1[C@H]2[C@H]3[C@H](O)[C@H](O)C/C(=N/OC[C@@H](O)COCc4ccco4)[C@H]3CC[C@@H]2C(=O)N1Cc1ccccc1 -57.9% [at 11.4 µM]
CCc1cc2c(nc1CC)CCN(CC/C(C)=N/OC[C@@H](O)COCc1ccco1)C2 -38.2% [at 11.4 µM]
COC(=O)c1ccc(CN2[C@H](C(=O)OC)C[C@@]3(O)[C@H](O)[C@H](O)[C@H](O)C[C@@H]23)cc1 -38.6%
Cc1nc(NC2CCCCC2)c2nc(-c3ccccc3)n(CCCN3CCOCC3)c2n1 -51.2%
FC(F)(F)c1ccc(CN2C[C@@H]3C(c4ccccc4)C4(c5ccccc5)CC3(C4)[C@H]2c2ccccc2)cc1 (stereo not given in full) -53.9%
N#CCC(=O)NC(=O)NCC1CC1 -36.4%
CC1(C)CC(=O)c2c(oc3cc(O)c(O)cc23)C1 -39.3%
COc1ccc(O[C@H]2C=C[C@@H](c3ccccc3)O[C@@H]2CON=C(C)C)cc1 -40.2% [at 11.4 µM]
COC(=O)c1cccc(C23CC4(C2)[C@H](CN(Cc2ccc(C(F)(F)F)cc2)[C@@H]4c2ccccc2)C3c2ccc(C(F)(F)F)cc2)c1 (stereo not given in full) -34.6%
COC(=O)[C@@H]1C[C@H]2CC[C@H](O)C[C@H]2N1Cc1ccc(-c2ccccc2)cc1 -46.3%
COC(=O)[C@@H]1C[C@@]2(O)[C@H](O)[C@H](O)[C@H](O)C[C@H]2N1Cc1ccc(N2CCN(C)CC2)cc1 -46%
C[C@H](O/N=C1/[C@H]2O[C@@H]2[C@@H](O)[C@H]2[C@H]1CCn1c(=O)n(-c3ccccc3)c(=O)n12)c1cn([C@H](CO)Cc2ccccc2)nn1 -48.5% [at 11.4 µM] and -48.2% [at 11.4 µM]
COC(=O)[C@@H]1C[C@@H]2CC[C@@H](O)C[C@@H]2N1Cc1ccc(N2CCOCC2)cc1 -34.3%
N#Cc1ccc(C23CC4(C2)[C@H](CN(P(=O)(c2ccccc2)c2ccccc2)[C@@H]4c2ccccc2)C3c2ccc(Cl)nc2)cc1 (stereo not given in full) -56.6%
C#CCCCO/N=C1/C[C@@H](O)[C@@H](O)[C@@H]2[C@@H]3C(=O)N(CCC(=O)OCC)C(=O)[C@H]3CC[C@@H]12 -45.7% [at 11.4 µM]
COc1ccc(COC(=O)N/N=C2/C[C@@H](O)[C@@H](O)[C@@H]3[C@H]4C(=O)N(c5ccc(F)cc5F)C(=O)[C@@H]4CC[C@H]23)cc1 -51.6% [at 11.4 µM]
CCC1=C2CC[C@H]3C(=O)N(c4ccccc4)C(=O)[C@H]3[C@H]2[C@@]2(Cc3ccccc3)C(=NCCOC)OC(=O)N2C1=O -73.5%
C#CCCCO/N=C1/C[C@@H](O)[C@@H](O)[C@@H]2[C@@H]3C(=O)N(CCC(=O)OCC)C(=O)[C@H]3CC[C@H]12 -51% [at 11.4 µM]
Clc1ccc(C2[C@H]3CN(Cc4cccnc4)[C@H](c4ccccc4)C34CC2(c2ccccc2)C4)cn1 (stereo not given in full) -99.7%
COC(=O)NC(/C(C(=O)OC)=C(\C)NCc1ccccc1)c1cccs1 (stereo not given) -35.9% [at 11.4 µM]
O=C1[C@H]2[C@H]3[C@H](O)[C@H](O)C/C(=N/OCc4ccccc4)[C@@H]3CC[C@@H]2C(=O)N1Cc1ccc2c(c1)OCO2 -100% [at 11.4 µM]
CC(=O)OC[C@@H]1O[C@H](C/C=N\O[C@@H](C)c2cn([C@H](CO)Cc3ccccc3)nn2)C=C[C@@H]1OC(C)=O -51.6% [at 11.4 µM] and -34% [at 11.4 µM]
C[C@@H](c1ccccc1)N1C(=O)[C@H]2[C@H]3[C@H](O)[C@H](O)C/C(=N/OCc4ccccc4)[C@H]3CC[C@@H]2C1=O -40.9% [at 11.4 µM]
O=C1[C@H]2[C@H]3[C@H](O)[C@H](O)C/C(=N/OC[C@@H](O)COCc4ccco4)[C@H]3CC[C@@H]2C(=O)N1C1CCCCC1 -43.8% [at 11.4 µM]
COC(=O)c1ccc(C23CC4(C2)[C@H](CN(Cc2ccc(C(F)(F)F)cc2)[C@@H]4c2ccccc2)C3c2ccccc2)cc1 (stereo not given in full) -48.5%
CO[C@H]1COC(=O)[C@@H](Cc2ccccc2)NC(=O)[C@@H](C)COC(=O)C/C=C\[C@@H]1C -36.9% [at 11.4 µM]
FC(F)(F)c1ccc(CN2C[C@@H]3C(c4ccc(C(F)(F)F)cc4)C4(c5cccnc5)CC3(C4)[C@H]2c2ccccc2)cc1 (stereo not given in full) -52.7%
O=C(N/N=C1/C[C@@H](O)[C@@H](O)[C@@H]2[C@H]3C(=O)N(c4ccc(F)cc4F)C(=O)[C@@H]3CC[C@@H]12)OCc1ccccc1 -45.4% [at 11.4 µM]
Cn1c(N)c(C(=O)COC(=O)c2cc(-c3ccccc3)nc3ccccc23)c(=O)n(Cc2ccccc2)c1=O -47.3%
Clc1ccc(C2[C@H]3CN(CC4CCCCC4)[C@H](c4ccccc4)C34CC2(c2ccccc2)C4)cn1 (stereo not given in full) -37.5%
CO[C@@H]1COC(=O)[C@H](COCc2ccccc2)NC(=O)C/C=C\[C@@H](C)[C@H](OC)COC(=O)[C@@H](C)NC(=O)C/C=C\[C@H]1C -36.6% [at 11.4 µM]
COC(=O)c1cccc(C23CC4(C2)[C@H](CN(Cc2ccc(-c5ccccc5)cc2)[C@@H]4c2ccccc2)C3c2ccccc2)c1 (stereo not given in full) -42.7%
CCC1=C(OC(=O)N(CC)CC)N2C(=O)OC(=NCCOC)[C@]2(C)[C@H]2C1=CC[C@H]1C(=O)N(C)C(=O)[C@H]12 -59.6%
